The source of these data is PubChem BioAssay.

Assay [1] is described as follows: E. coli DRC41 culture turbidity changes, primary screen, E. coli filamentation inducer project, strain DRC41, OD650, 48 h (AID 1152).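 Note: E. coli MC1000 strain DRC41 lacking acrAB efflux pump and sulA.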 The following applies: E. coli DRC41 (acrAB sulA), higher = more signal, called active from +8 up or from −8 down.
Assay [2] can be described thus: small-molecule binders of probe aLefty1, primary screen, biochemical, small-molecule microarray, 635/667 nm fluorescence (AID 1153).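 Note: score merges spot fluorescence with signal-to-noise ratio from the scanned slide images.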 The following applies: higher = more signal.
The nature of assay [3]: PSAC antagonists in infected red cells, primary screen, cell-based, P. falciparum Indochina, OD700, 1 h (AID 1154). The following applies: P. falciparum Indochina infected RBC osmotic lysis, higher = more signal, called active from +8 up or from −8 down.
Assay [4] can be described thus: PSAC antagonists in infected red cells, primary screen, cell-based, P. falciparum Indochina, OD700, 2 h (AID 1155).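 Note: lysis reports solute entry through the parasite surface anion channel PSAC; channel blockers reduce lysis of infected cells.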 The note with it: P. falciparum Indochina infected erythrocytes, osmotic lysis OD700; higher = more signal, called active from +8 up or from −8 down.
Assay [5] is described as follows: osmotic lysis modulators in infected erythrocytes, primary screen, PSAC antagonist project, cell-based, P. falciparum Indochina, OD700, 3 h (AID 1156). The following applies: higher = more signal, called active from +8 up or from −8 down.
Assay [6] in a line: PSAC antagonists in infected red cells, primary screen, cell-based, P. falciparum Indochina, OD700, 18 h (AID 1157). The note with it: P. falciparum Indochina infected erythrocytes, osmotic lysis OD700, 18 h; higher = more signal, called active from +8 up or from −8 down.
Assay [7] can be described thus: modulators of S6 phosphorylation in cells, primary screen, cell-based, A549, cytoblot, luminescence, serum-stimulated (AID 1158).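 Note: serum-stimulated A549 lung adenocarcinoma cells; signal is phosphorylated S6 detected by cytoblot immunostaining with HRP secondary.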 The note with it: A549 phospho-S6 cytoblot, 5 h, higher = more signal.
Assay [8] deals with NADPH oxidase 2 (Homo sapiens) (UniProt P04839). The assay can be described thus: NOX2-dependent H2O2 signal modulators, primary screen, NOX inhibitor project, cell-based, HEK293-NOX2, PMA-stimulated, Amplex Red fluorescence (AID 1159). Note: test concentration not given here. The following applies: 45 min, higher = more signal, called active from +8 up or from −8 down.
Chain of NADPH oxidase 2 (Homo sapiens) (P04839 whole entry, looked up): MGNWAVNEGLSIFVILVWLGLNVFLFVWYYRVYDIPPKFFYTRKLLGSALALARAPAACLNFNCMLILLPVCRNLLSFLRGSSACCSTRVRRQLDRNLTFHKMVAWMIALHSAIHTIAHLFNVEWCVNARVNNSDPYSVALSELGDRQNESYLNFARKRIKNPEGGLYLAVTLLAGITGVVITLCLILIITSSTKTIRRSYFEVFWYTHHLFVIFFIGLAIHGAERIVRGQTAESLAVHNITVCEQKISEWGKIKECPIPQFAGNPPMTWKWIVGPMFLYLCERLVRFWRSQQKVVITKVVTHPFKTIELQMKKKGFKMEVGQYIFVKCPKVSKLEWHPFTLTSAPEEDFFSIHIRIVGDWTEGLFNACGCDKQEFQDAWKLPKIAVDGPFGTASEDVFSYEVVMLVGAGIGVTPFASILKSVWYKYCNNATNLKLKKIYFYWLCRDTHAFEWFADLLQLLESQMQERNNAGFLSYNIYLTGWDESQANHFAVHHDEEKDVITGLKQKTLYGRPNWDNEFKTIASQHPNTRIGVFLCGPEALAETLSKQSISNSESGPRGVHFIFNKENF
In assay [9] the target is NADPH oxidase 4 (Homo sapiens) (UniProt Q9NPH5). The assay can be described thus: NOX4-dependent H2O2 signal modulators, primary screen, NOX inhibitor project, cell-based, HEK293-NOX4, tetracycline-induced, Amplex Red fluorescence (AID 1160). The note with it: 45 min, higher = more signal, called active from +8 up or from −8 down.
Chain of NADPH oxidase 4 (Homo sapiens) (Q9NPH5 whole entry, looked up): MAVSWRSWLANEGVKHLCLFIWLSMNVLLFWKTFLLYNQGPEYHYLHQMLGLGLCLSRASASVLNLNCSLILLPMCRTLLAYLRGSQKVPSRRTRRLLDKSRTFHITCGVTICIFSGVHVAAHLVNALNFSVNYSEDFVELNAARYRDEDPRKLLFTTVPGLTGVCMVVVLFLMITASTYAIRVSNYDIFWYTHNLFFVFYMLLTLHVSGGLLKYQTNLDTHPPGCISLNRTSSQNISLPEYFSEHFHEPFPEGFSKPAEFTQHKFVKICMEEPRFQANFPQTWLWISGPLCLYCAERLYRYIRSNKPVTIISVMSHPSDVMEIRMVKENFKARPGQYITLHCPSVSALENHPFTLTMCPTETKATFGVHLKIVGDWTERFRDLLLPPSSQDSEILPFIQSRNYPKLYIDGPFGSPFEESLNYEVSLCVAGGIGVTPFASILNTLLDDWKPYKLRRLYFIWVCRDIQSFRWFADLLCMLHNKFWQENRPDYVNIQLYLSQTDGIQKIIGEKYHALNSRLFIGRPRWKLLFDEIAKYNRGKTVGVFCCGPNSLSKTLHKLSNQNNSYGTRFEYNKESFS
Assay [10] addresses NADPH oxidase 5 (Homo sapiens) (UniProt Q96PH1). Description: NOX5-dependent H2O2 signal modulators, primary screen, NOX inhibitor project, cell-based, HEK293-NOX5, Amplex Red fluorescence (AID 1161). The note with it: HEK293-NOX5, ionomycin, 45 min, higher = more signal.

Calls of active or inactive are those of the source.

Chain of NADPH oxidase 5 (Homo sapiens) (Q96PH1 whole entry, looked up): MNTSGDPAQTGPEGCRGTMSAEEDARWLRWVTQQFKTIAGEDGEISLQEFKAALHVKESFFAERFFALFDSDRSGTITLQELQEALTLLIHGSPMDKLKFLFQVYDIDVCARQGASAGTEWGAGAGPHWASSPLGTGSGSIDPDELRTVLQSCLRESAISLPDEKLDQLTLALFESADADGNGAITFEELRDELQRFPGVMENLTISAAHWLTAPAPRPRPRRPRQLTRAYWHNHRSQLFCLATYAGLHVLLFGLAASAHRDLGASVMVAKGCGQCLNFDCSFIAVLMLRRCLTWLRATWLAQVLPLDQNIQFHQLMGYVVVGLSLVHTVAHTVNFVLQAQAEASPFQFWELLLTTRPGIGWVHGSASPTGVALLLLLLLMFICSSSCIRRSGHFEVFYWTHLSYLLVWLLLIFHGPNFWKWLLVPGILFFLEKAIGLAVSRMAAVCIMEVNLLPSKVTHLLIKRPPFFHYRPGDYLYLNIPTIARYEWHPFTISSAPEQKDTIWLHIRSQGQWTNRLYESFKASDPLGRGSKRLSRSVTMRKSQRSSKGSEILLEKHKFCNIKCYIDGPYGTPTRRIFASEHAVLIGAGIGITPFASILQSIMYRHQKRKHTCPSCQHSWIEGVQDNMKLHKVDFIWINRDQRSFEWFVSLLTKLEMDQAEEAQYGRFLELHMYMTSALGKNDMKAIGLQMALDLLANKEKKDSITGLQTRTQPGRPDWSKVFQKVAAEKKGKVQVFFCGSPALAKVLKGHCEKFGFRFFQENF

Regarding `COc1cc(CO)cc(I)c1O[C@H]1C=C(C(=O)NCCO)C[C@@H](NCc2ccccc2F)[C@@H]1O`, the z-score in [1] is 1.96 (inactive); in assay [3], 22.2 (active); in [4], 4.37 (inactive); in [5], 3.59 (inactive); in assay [6], 1.09 (inactive); in assay [7] it was 0.51. The z-score in assay [8] is 0.0575 (inactive); in assay [9], -0.344 (inactive); in assay [10], -1.69. In assay [2], this compound had a composite z-score of -0.117.

As for `[N-]=[N+]=Nc1ccccc1C[C@@]1(C(=O)O)N=C(c2ccc(OCCCO)cc2)O[C@@H]1c1ccccc1`, the z-score in assay [1] is -0.265 (inactive); in assay [3], 17.7 (active); in assay [4], 1.37 (inactive); in [5] it was -1.14 (inactive); in assay [6], 0.245 (inactive); in assay [7], -0.405. In addition, the z-score in assay [8] was -0.135 (inactive); in [9], 1.27 (inactive); in assay [10], 1.24. The composite z-score in [2] is 0.273.

In the case of `CN1C(=O)C2C=CC(C(O)C3CCCCC3)N(N3CCCCC3)C2C1=O` (stereo not given), the z-score is -0.898 (inactive) in assay [1]; 0.0569 (inactive) in assay [3]; 0.257 (inactive) in assay [4]; 0.42 (inactive) in assay [5]; 1.27 (inactive) in assay [6]; -0.659 in assay [7]. Also, the z-score in assay [8] was -0.407 (inactive); in [9] it was 0.674 (inactive); in assay [10], -0.23. Further, the composite z-score in [2] came to 0.493.

With `NC(N)=NCc1cn(CCc2c[nH]c3ccccc23)nn1`, the z-score in assay [1] is -0.75 (inactive); in [3] it was 0.488 (inactive); in [4] it was 0.078 (inactive); in assay [5], 0.0119 (inactive); in assay [6], 0.114 (inactive); in assay [7] it was -0.583. Besides, the z-score in [8] was -0.00385 (inactive); in [9] it was 0.0455 (inactive); in assay [10] it was -3.95. For the same compound, in assay [2], the composite z-score is -0.151.

As for `C=CC[C@@]1(C(=O)O)N=C(c2ccc(OCCCO)cc2)O[C@@H]1c1ccccc1`, the z-score in assay [1] was 0.938 (inactive); in assay [3], 11.5 (active); in [4] it was 0.526 (inactive); in assay [5], 0.208 (inactive); in [6] it was 0.568 (inactive); in assay [7] it was 0.0003. Moreover, the figures for the z-score in assay [8], in assay [9] and in assay [10] were 0.0822 (inactive), 1.25 (inactive) and 0.448, respectively. The same compound returned a composite z-score in [2] of -0.146.

Regarding `C=CCOC(=O)[C@@H]1[C@H]2C(=O)O[C@H](c3ccccc3)[C@H](c3ccccc3)N2[C@H](c2ccc(OCCOC(=O)[C@H]3C[C@H]4C(=O)N[C@@H](CCCCN(C)C)C(=O)N4[C@H]3c3cccc(OCCO)c3)cc2)[C@@]12C(=O)Nc1ccc(I)cc12`, the z-score in assay [1] was -0.142 (inactive); in assay [3], 1.19 (inactive); in assay [4], 1.16 (inactive); in assay [5] it was -1.08 (inactive); in assay [6], 0.865 (inactive); in assay [7] it was -0.714. In addition, the z-score is 1.53 (inactive) in assay [8], 1.18 (inactive) in [9] and 1.29 in assay [10]. This compound yielded a composite z-score in [2] of 0.0665.

Consider `COC(=O)Cn1c(C(=O)N2CCCC2)cc2c1C[C@H]1CN(C(=O)c3ccccc3)[C@@](Cc3ccc(F)cc3)(C(=O)OC)[C@@H]21`, for which the z-score in assay [1] was -0.246 (inactive); in [3], 1.32 (inactive); in assay [4], -0.428 (inactive); in [5] it was -0.865 (inactive); in assay [6], -1.71 (inactive); in assay [7], 3.59. The z-score was 0.215 (inactive) in assay [8], 1.31 (inactive) in assay [9] and -1.46 in [10]. For the same compound, the composite z-score in assay [2] is -0.041.

On to `O=C1OCC=C[C@H]2OC34C=CCN(c5ccc(Cl)cc5)C(=O)[C@H]3N(CCCCCO)C(=O)[C@@H]4[C@@H]12` (stereo not given in full), for which the z-score was 0.553 (inactive) in assay [1]; 2.47 (inactive) in assay [3]; 0.622 (inactive) in [4]; 0.871 (inactive) in assay [5]; 0.502 (inactive) in assay [6]; -0.646 in assay [7]. Moreover, the z-score in assay [8] is 1.95 (inactive); in assay [9], 0.525 (inactive); in assay [10], 2.87. This compound had a composite z-score in [2] of 0.0927.

With `C[C@]12C(=O)N(CCCCCCO)[C@@H]3C(=O)N(c4ccc(Cl)cc4)CC=CC31O[C@@H]1/C=C\CCCOC(=O)C12` (stereo not given in full), the z-score in assay [1] was 1.64 (inactive); in assay [3], 2.61 (inactive); in assay [4], -1.32 (inactive); in assay [5], -0.397 (inactive); in assay [6] it was -1.66 (inactive); in assay [7], 0.654. The z-score is 1.12 (inactive) in assay [8], 0.428 (inactive) in assay [9] and 2.22 in assay [10]. This compound gave a composite z-score in assay [2] of -0.25.

With `COCCCNC(=O)[C@@]1(Sc2ccc(C)cc2)CC(=O)N(Cc2cc(C(F)(F)F)cc(C(F)(F)F)c2)[C@@H]1c1ccc(CO)cc1`, the z-score in [1] is 0.154 (inactive); in assay [3] it was 0.603 (inactive); in assay [4] it was 0.591 (inactive); in [5], 1.03 (inactive); in assay [6], 0.302 (inactive); in assay [7], -0.103. Also, the z-score was 0.242 (inactive) in assay [8], 0.521 (inactive) in assay [9] and 0.581 in assay [10]. This compound showed a composite z-score in assay [2] of -0.0559.

With `COc1ccc(NN2C(C(O)c3ccccn3)C=CC3C(=O)N(C4CCCCC4)C(=O)C32)cc1` (stereo not given), the z-score in [1] was 0.29 (inactive); in assay [3] it was 3.45 (inactive); in [4] it was 0.539 (inactive); in [5] it was 0.34 (inactive); in assay [6], 0.536 (inactive); in assay [7], -0.552. The z-score in assay [8] was -0.973 (inactive); in [9], -3.8 (inactive); in [10] it was -2.33. In assay [2], the composite z-score worked out at 0.267.

As for `CC(C)(C)OC(=O)CC[C@]1(C(=O)NCCN2CCOCC2)N=C(c2ccc(OCCCO)cc2)O[C@H]1c1ccccc1`, the z-score in assay [1] was 0.167 (inactive); in [3], 12.5 (active); in assay [4], 1.5 (inactive); in [5] it was 0.531 (inactive); in assay [6] it was 0.47 (inactive); in [7], -0.501. Also, the z-score in assay [8] was 0.618 (inactive); in assay [9], 1.54 (inactive); in assay [10] it was 1.42. In addition, the composite z-score in [2] was 0.119.

For the compound `CCOC(=O)C1=CC[C@@H](c2ccccc2C(F)(F)F)N(S(=O)(=O)c2ccc(C)cc2)C1`, the z-score in assay [1] was -0.007 (inactive); in assay [3] it was 0.565 (inactive); in assay [4], -0.555 (inactive); in [5], -0.892 (inactive); in [6], -1.92 (inactive); in assay [7], 0.39. Also, the z-score in assay [8] was 0.17 (inactive); in [9], -0.742 (inactive); in assay [10], -0.836. The composite z-score in assay [2] came to 0.743.
